Measurements reported in PubChem BioAssay (NCI).
Compounds without any hit were thinned out: in the full panel of roughly 79,000, 15% have a hit. Active and inactive are the calls of the source. Cut-off read from the data, not from the text of the source: active = growth inhibition above about 70%; inactive = the rest.

What was measured:
[1] = NCI Yeast Anticancer Drug Screen. Data for the rad50 strain (AID 155);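 note: 0% = growth of vehicle-only cultures of the same strain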; settings: S. cerevisiae rad50 strain growth inhibition; at 50.0 µM; stronger effect = higher value
Procedure, shortened: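 Relative growth inhibition (compound vs vehicle) was measured in yeast with a defined repair-gene alteration.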

[2] = NCI Yeast Anticancer Drug Screen. Data for the mec2-1 strain (AID 157); settings: S. cerevisiae mec2-1 strain, at 50.0 µM, stronger effect = higher value
Procedure, shortened: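 Growth inhibition is read against vehicle-treated controls after compound exposure of the mec2-1 yeast strain, which is defective in DNA damage repair or cell cycle control.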

[3] = NCI Yeast Anticancer Drug Screen. Data for the sgs1 mgt1 strain (AID 161);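 note: 0% = growth of cultures given vehicle only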; settings: S. cerevisiae sgs1 mgt1 strain, at 50.0 µM, stronger effect = higher value
Procedure, shortened: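 Yeast cells carrying a defined DNA-repair defect were exposed to test compounds. Growth inhibition was measured relative to vehicle-treated controls.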

[4] = NCI Yeast Anticancer Drug Screen. Data for the cln2 rad14 strain (AID 165);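 note: 0% = growth equal to vehicle treated cultures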; settings: S. cerevisiae cln2 rad14 strain, at 50.0 µM, stronger effect = higher value
Procedure, shortened: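 Growth inhibition, relative to vehicle-treated controls, is the read-out. The test organism is a yeast strain with defined genetic alterations, cln2 rad14.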

[5] = NCI Yeast Anticancer Drug Screen. Data for the bub3 strain (AID 167); settings: S. cerevisiae bub3 mutant strain, at 50.0 µM, stronger effect = higher value
Procedure, shortened: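 Screening used yeast with an engineered genetic alteration affecting cell cycle control. Compound-exposed cultures were compared with vehicle cultures, and reduced growth was taken as inhibition.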

[6] = NCI Yeast Anticancer Drug Screen. Data for the mlh1 rad18 strain (AID 175); settings: S. cerevisiae mlh1 rad18 strain growth inhibition; at 50.0 µM; stronger effect = higher value
Procedure, shortened: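 Cells of a genetically altered yeast strain, deficient in DNA damage repair, were treated with compound. Their growth was then compared with that of vehicle-treated cultures to give inhibition.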

Measured: growth inhibition

CN(C)c1c([O-])c(=[N+](C)C)c1=O
inactive: [1] -37.9% | [2] -14.2% | [3] -20.2% | [4] -10.6% | [5] -5.55% | [6] -45.9%

O=C1c2ccccc2-c2nc(-c3ccncc3)cc3c2c1nc1ccccc13
inactive: [1] 25.6% | [2] 18.4% | [3] 27.2% | [4] 11.1% | [5] 14.1% | [6] 34.4%

CCOC(=O)C(C)C(=O)NCc1ccccc1 (stereo not given)
inactive: [1] -4.55% | [2] -4.9% | [3] -6.8% | [4] -43.5% | [5] 9.35% | [6] 11.3%

COc1cc2c(cc1OC)C(CC(=O)NN=C(C)C)NCC2 (stereo not given)
inactive: [1] -20.6% | [2] -19.6% | [3] -10.2% | [4] 3.1% | [5] -16.8% | [6] -34.2%

CCOC(=O)C(c1ccc(C)cc1)C(Cl)(Cl)Cl (stereo not given)
inactive: [1] 2.45% | [2] -9.55% | [3] 3.85% | [4] -1.05% | [5] -11.5% | [6] 26.4%

CCN(CC)CCn1c(=O)c2c(ncn2C)n(C)c1=O
inactive: [1] -5.55% | [2] -22.7% | [3] 12.6% | [4] -36.3% | [5] 11.8% | [6] -15.6%

O/N=C1/CC2(N3CCOCC3)C3CC/C(=N\O)C2CC1(Cc1ccccc1)C3 (stereo not given)
inactive: [1] 2.75% | [2] 0.25% | [3] 17.1% | [4] 27.7% | [5] -11.2% | [6] -10%

COc1ccc2c(c1)OCCN(C)OC2c1cccc(Cl)c1 (stereo not given)
inactive: [1] -4.55% | [2] -6.45% | [3] -7.15% | [4] -5.15% | [5] 9.4% | [6] 6.7%

CCOC(=O)c1[nH]c(CC(=O)O)c(C(=O)OC)c1C
inactive: [1] 8.25% | [2] 14.8% | [3] 19.1% | [4] -3.5% | [5] 26.5% | [6] 7.3%

COc1ccc(C(C)O)cc1 (stereo not given)
inactive: [1] 23.2% | [2] 3.2% | [3] 6.25% | [4] 12.9% | [5] -5.65% | [6] 9.15%

COc1ccc(S(=O)(=O)O)cc1NC(=O)CC(=O)c1cccc([N+](=O)[O-])c1
inactive: [1] -5.5% | [2] -18% | [3] 9.2% | [4] 9.05% | [5] -12% | [6] -15.9%

COC(=O)/C(=N/O)C(C(=O)C=C(C)C)C(=O)C(=O)Nc1nc2ccc([N+](=O)[O-])cc2s1 (stereo not given)
inactive: [1] 18% | [2] -4.55% | [3] 10% | [4] -58.8% | [5] 5.95% | [6] 6.25%

O=S(=O)(c1ccccc1)N1CCCCC1
inactive: [1] -23.3% | [2] 5.05% | [3] 3.45% | [4] -33% | [5] 29.5% | [6] 25.6%

COc1cc(-c2ccc(N=Nc3ccc(N)nc3N)c(OC)c2)ccc1N=Nc1ccc(N)nc1N
inactive: [1] 6.9% | [2] -3.9% | [3] 23.3% | [4] 12.4% | [5] -1.45% | [6] 11.7%

OC1CCCC1c1ccccc1 (stereo not given)
inactive: [1] 6.4% | [2] -24.4% | [3] -11.9% | [4] -7.55% | [5] -3.7% | [6] 4.45%

CCCC=NCCCC
inactive: [1] -17.1% | [2] -7.55% | [3] -35.6% | [4] -67% | [5] -30% | [6] -24.4%

N#CCc1ccc(Nc2cc(=O)[nH]c(=O)[nH]2)cc1
inactive: [1] -7.5% | [2] 1.5% | [3] 3.65% | [4] -35.1% | [5] -7.5% | [6] -7.55%

CCC1(CC)C(=O)N(C(=O)c2ccccc2)N(C(=O)c2ccc(Cl)cc2)C1=O
inactive: [1] 20.9% | [2] 18.7% | [3] 34.5% | [4] 32.5% | [5] 46.8% | [6] -79.8%

CCOC(=O)CC(=O)Nc1cccc2sc3ncccc3c(=O)c12
inactive: [1] -35.4% | [2] -52.6% | [3] -4.25% | [4] 15.4% | [5] 0.7% | [6] 0.2%

COc1cc2cc(c1Cl)NC(=O)/C=C/[C@]1(C)O[C@H]1[C@H](C)[C@@H]1C[C@@](O)(NC(=O)O1)[C@H](OC)C=C/C=C(\C)C2
inactive: [1] 20.2% | [2] 4.55% | [3] 12.1% | [4] 22.1% | [5] 20.5% | [6] 21.4%
